SARS PLpro yeast-1 – SARS-CoV PLP inhibition in yeast. Potency, µM (series often up to 32.9 µM), without a hit: top-dose activity, positive = growth rescue, usual class: activators. 330,000 compounds, 0.19% hits. S. cerevisiae expressing SARS-CoV PLpro, growth rescue. AID 485353; calls by dose curve; also: potency is read from the fitted curve at half-maximal effect; 0% is about no effect; nearly all actives have a fitted effect of over 55% in size
AmpC no deterg – blocks E. coli AmpC beta-lactamase in detergent-free assay; P00811; Potency, µM (titrated, usually from 57.1 µM), without a hit: at the top dose activity change, negative = inhibition, hits mostly inhibitors; AmpC nitrocefin hydrolysis, absorbance 480 nm, 0.0001% Triton; 330,000 compounds, 0.52% hits;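 also: potency is read from the fitted curve at half-maximal effect; plate controls were no compound for no effect and no enzyme for full effect; nearly all actives have a fitted effect of over 20% in size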
Target sequence (P00811 whole entry, looked up): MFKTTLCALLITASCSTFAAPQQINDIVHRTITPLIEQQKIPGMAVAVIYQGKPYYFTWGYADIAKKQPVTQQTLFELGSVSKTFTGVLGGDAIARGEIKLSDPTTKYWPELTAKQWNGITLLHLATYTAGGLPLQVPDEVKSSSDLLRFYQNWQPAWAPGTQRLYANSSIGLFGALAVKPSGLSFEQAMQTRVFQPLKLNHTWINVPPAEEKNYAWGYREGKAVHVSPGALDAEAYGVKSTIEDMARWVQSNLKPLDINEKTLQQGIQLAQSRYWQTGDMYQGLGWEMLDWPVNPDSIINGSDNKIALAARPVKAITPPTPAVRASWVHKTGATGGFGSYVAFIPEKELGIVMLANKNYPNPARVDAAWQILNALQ
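AmpC (5.3 nM in the dispensed reagent) in 20 mM phosphate pH 7.0 with 0.01% (detergent screen) or 0.0001% Triton X-100 was preincubated with compounds for 15 min at room temperature. Nitrocefin was then added from an 800 uM solution, and hydrolysis was followed at 480 nm.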
NS1 inh – influenza NS1 inhibition; Potency, µM (highest dose often 46.1 µM), for the others: at the highest dose activity, positive = more growth; 270,000 compounds, 0.4% hits; calls by dose curve; also: potency is read from the fitted curve at half-maximal effect; actives are rising curves; nearly all actives have a fitted effect of over 50% in size
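Growth recovery, yeast-based: influenza A NS1 expressed in S. cerevisiae causes slow growth, and suppressors are detected by OD600. The parent strain without NS1 is used as positive control.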
AMA1-RON2 inh – disrupts binding of P. falciparum AMA1 to RON2 | AlphaScreen AMA1-biotinylated RON2 peptide binding | Potency, µM (titrated, usually from 58.2 µM), without a hit: top-dose activity change, negative = inhibition, usual class: inhibitors | 360,000 compounds, 0.2% hits;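 also: potency is read from the fitted curve at half-maximal effect; 0% = vehicle wells and -100% = peptide control; nearly all actives have a fitted effect of over 45% in size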
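AMA1 (3D7) with his tag at 25 nM final met compounds first, then biotinylated RON2 peptide at 25 nM; detection used donor plus acceptor beads, 10 µg/mL apiece, read by AlphaScreen after 30 min at room temperature.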
AmpC inh detg – inhibitors of E. coli AmpC beta-lactamase with detergent; P00811; AmpC hydrolysis of nitrocefin, absorbance 480 nm, 0.01% Triton; Potency, µM (series often up to 114 µM), inactives show top-dose activity change, negative = inhibition, hits mostly inhibitors; 370,000 compounds, 0.041% hits; AID 485294;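 also: potency is read from the fitted curve at half-maximal effect; 0% = no-compound wells and -100% = no-enzyme wells; nearly all actives have a fitted effect of over 25% in size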
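AmpC (5.3 nM in the dispensed reagent) in 20 mM phosphate pH 7.0 with 0.01% (detergent screen) or 0.0001% Triton X-100 was preincubated with compounds for 15 min at room temperature. Nitrocefin was then added from an 800 uM solution, and hydrolysis was followed at 480 nm.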
SARS PLpro yeast-2 – Inhibits SARS-CoV PLP in yeast, hit validation. shares compounds with SARS PLpro yeast-1. yeast expressing SARS-CoV PLpro, growth phenotype rescue. calls only. 1,000 compounds, 19% hits. AID 652038; call rule not given here
Numbers without * were called inactive; i = inactive; ? = inconclusive; nt = no result shown; + = active, no number; [ ] = remark or other dose. Hits are enriched below; roughly 0.99% of the tested compounds scored in any of these assays. Unless noted, calls follow the shape of the dose curve; as a rule, active = well fitted curve in the direction sought with a large enough effect; inconclusive = small, poorly fitted or top-dose-only effect, or another doubt; inactive = no such curve, though single readings can be large; an effect the other way counts as inactive or inconclusive.

SMILES | SARS PLpro yeast-1 | AmpC no deterg | NS1 inh | AMA1-RON2 inh | AmpC inh detg | SARS PLpro yeast-2
CN(Cc1ccccc1)S(=O)(=O)c1ccc2[nH]c3c(c2c1)CCCCC3 | nt | nt | nt | nt | -3% | nt
Cc1cc(C)c(NC(=O)Cn2nnc(-c3nc(-c4ccccc4)no3)c2N)c(C)c1 | nt | nt | nt | nt | 16% | nt
O=C(N/N=C/c1ccccn1)c1ccc(Br)cc1 | ? | -24% | -50% | 71% | ? | ?
CC(=O)NC(C)c1cc(Cl)c2cccnc2c1O (stereo not given) | ? | -12% | nt | nt | -2% | i
Cc1ccc(C(=O)c2cnc3cc4c(cc3c2S(=O)(=O)c2ccccc2)OCCO4)cc1 | -8% | -11% | ? | -9%[11.6 µM] | -4% | nt
O=C(CSc1nc2nn(-c3ccccc3)c(=O)c-2c2n1CCCCC2)c1ccc(O)c(O)c1 | 7.1µM* | -44% | nt | -15%[11.6 µM] | 0% | i
C=C1CC2C=C(NC(C)=O)CC(C1)C2 (stereo not given) | ? | -5% | 2% | -4% | -23% | i
Cc1nc(C/C(=N\Nc2ccccc2)c2ccc(O)cc2O)cs1 | -21% | -56% | 1% | -8% | -5% | nt
COc1ccc(OCCn2nnc3sc4c(c3c2=O)CCCC4)cc1 | nt | nt | nt | nt | 19% | nt
C=CCc1cc(OC)ccc1OCCN(C)Cc1ccccc1 | ? | 33% | -2% | ? | -1% | i
COc1ccc(NC(=O)c2ccc(CNS(=O)(=O)c3ccc4c(c3)C(C)(C)C(=O)N4C)cc2)cc1 | nt | nt | nt | nt | 3% | nt
O=C(Nc1ccccc1)c1nc[nH]c1C(=O)O | nt | nt | nt | nt | -2% | nt
C[C@H](CO)N1C[C@H](C)[C@@H](CN(C)Cc2ccc(-c3ccccc3)cc2)Oc2c(NC(=O)Nc3ccc4c(c3)OCO4)cccc2C1=O | 11µM* | 50% | nt | -22% | nt | i
O=C(CSc1nccn1Cc1ccc(F)cc1)Nc1nc2ccccc2s1 | nt | nt | nt | nt | 23% | nt
CN(CC/C=C1/c2ccccc2CSc2ccccc21)CCCO | 9% | 16% | -2% | 17% | 4% | nt
COC(=O)C(NC(=O)c1ccccc1C)(Nc1ncc(S(=O)(=O)c2ccc([N+](=O)[O-])cc2)s1)C(F)(F)F (stereo not given) | 6% | -39% | 10% | -24% | ? | nt
CCn1c(=O)c(C(=O)Nc2ccc(C(C)=O)cc2)nc2ccccc21 | nt | nt | nt | nt | 14% | nt
Cc1ccccc1C(=O)/C(C#N)=N/Nc1c(C)n(C)n(-c2ccccc2)c1=O | 20µM* | -11% | -1% | -2% | ? | i
Cc1nc(-c2ccc(S(=O)(=O)Nc3ccc(OC(F)(F)F)cc3)cc2)co1 | nt | nt | nt | nt | 6% | nt
CSc1ccc2c(c1)c(CCN)c(C)n2Cc1ccccc1Cl | nt | nt | 13% | nt | nt | nt
C=CCn1c(=NC(=O)c2cccs2)sc2cccc(OC)c21 | -1% | -34% | -12% | 3% | 10% | nt
COc1ccc(-c2c/c(=N\c3nc(-c4ccccc4)c(C)s3)c3ccccc3o2)cc1O | ? | ? | -8% | -24% | -6% | +
CC(=O)Nc1ccc(S(=O)(=O)N(C)CC(=O)OCC(=O)NC(C)C23CC4CC(CC(C4)C2)C3)cc1 (stereo not given) | ? | 131% | -9% | 3% | ? | i
O=C(COc1ccc(Cl)cc1)N(Cc1ccco1)c1ccccn1 | nt | nt | nt | nt | 13% | nt
COc1ccc2[nH]cc(CCNC(=O)Nc3cc(C)cc(C)c3)c2c1 | nt | nt | nt | nt | 5% | nt
SMILES | SARS PLpro yeast-1 | AmpC no deterg | NS1 inh | AMA1-RON2 inh | AmpC inh detg | SARS PLpro yeast-2
COc1ccc(-n2nc3c(N4CCCC(C(=O)NCc5ccccc5C)C4)nnc(C)c3c2C)cc1 (stereo not given) | -3% | 185% | nt | nt | -6% | nt
CCCCc1ccc(NC(=S)NN2CCOCC2)cc1 | 10µM* | 50% | 25% | 60% | ? | +
CCc1ccc(CNC(=O)c2ccc(CSc3nc4ccncc4n3Cc3ccccc3)cc2)cc1 | nt | nt | nt | nt | 3% | nt
O=C(CC1SC(=O)N(c2ccccc2)C1=O)Nc1ccc(Cl)cc1 (stereo not given) | -6% | -47% | 10% | 67% | 1% | nt
O=c1c2ccccc2nc(COc2ccccc2)n1/N=C/c1cc([N+](=O)[O-])ccc1O | 5.6µM* | -19% | -29% | -8% | -3% | ?
Cc1ccc(OCCSc2nc3ccccc3n2CC(=O)NC(C)C)cc1 | nt | nt | nt | nt | 16% | nt
COc1ccc(NC(C)=O)cc1S(=O)(=O)Nc1ccccc1C(=O)NCCc1ccccc1 | 1% | -11% | -1% | 16% | -5% | nt
CCC(=O)c1ccc(N2CCN(C(=O)c3ccc(F)cc3)CC2)c(F)c1 | -1% | 24% | -3% | 1% | 3% | nt
CSc1ncnc2nc[nH]c12 | nt | nt | -24% | nt | nt | nt
Cc1noc(C(=O)N2CC3(C)CC2CC(C)(C)C3)c1Cl (stereo not given) | 4.5µM* | -2% | ? | 1% | -2% | i
COc1ccc2nc(SCC(=O)N3CC(=O)Nc4ccccc43)c(C#N)cc2c1 | ? | -52% | 5% | -3% | ? | i
COc1ccc(Cl)cc1NC(=O)Cn1ccn(Cc2ccc(C)cc2)c(=O)c1=O | nt | nt | nt | nt | 0% | nt
CC(C)NC(=S)N/N=C/c1cc(Br)ccc1O | ? | -36% | -8% | -1% | -2% | +
O=C(N/N=C/c1ccc(OC(F)F)cc1OC(F)F)c1ccc(Br)cc1 | nt | -11% | 5% | 6% | -2% | i
CCOC(=O)C1=C2SCC(=O)N2C(N)=C(C#N)C1 | ? | -12% | 11% | 16% | -8% | i
COC(=O)c1ccccc1NC(=O)c1noc2c1CCC2 | 1% | -34% | -2% | -16% | ? | nt
O=C(Nc1ccc(C(=O)OCc2cc(=O)n3c4c(sc3n2)CCCC4)cc1)c1cccc(F)c1 | nt | nt | nt | nt | -6% | nt
O=C(NNC1=C(C(=O)C(F)(F)F)CCC1)c1cccc(O)c1 | 14µM* | -37% | 7% | 16% | ? | i
COc1ccc(OC)c2sc(N3CCN(C(=O)C(C)(C)C)CC3)nc12 | nt | nt | nt | nt | 1% | nt
Nc1c(-c2nc(-c3cccs3)no2)nnn1-c1cccc(F)c1 | nt | nt | nt | nt | 0% | nt
COc1ccc(C(=O)OCC(=O)Nc2nc3c(F)c(F)c(F)cc3s2)cc1OC | 6% | -12% | nt | 4% | 3% | nt
CCOC(=O)N1CCN(C(=O)CSCC(=O)Nc2nc(-c3ccc(OC)cc3)cs2)CC1 | 4% | 69% | -11% | 14% | 2% | nt
CN(Cc1ccccc1)C(=O)c1cc(-c2cccc(Cl)c2)on1 | nt | nt | nt | nt | -4% | nt

Compound activity deposited in PubChem BioAssay by National Center for Advancing Translational Sciences (NCATS).
